Assay outcomes as filed in PubChem.
Pf growth 96h: Primary qHTS for delayed death inhibitors of the malarial parasite plastid, 96 hour incubation. P. falciparum luciferase reporter growth, 96 h. 320,000 compounds, 6.9% hits. Potency, µM (titrated, usually from 28.7 µM), for inactives: at the highest dose activity change, negative = inhibition, usual class: inhibitors. AID 504834, 2011; further: potency means the concentration at half of the fitted maximal effect; on the % scale 0 is the no-effect control and ±100 the full control effect
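Infected RBCs, 2% Hct / 0.05% parasitemia final; luciferase-reporter P. falciparum; cpd 96 h, 37 C, 5% CO2; luciferase detection reagent; luminescence.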
Shiga toxin inh: A qHTS for Small Molecule Inhibitors of Shiga Toxin. Vero cells, Shiga toxin protein synthesis inhibition reporter. inhibition, % at 38.7 µM. 290,000 compounds, 9.2% hits; in the data active means inhibition mostly above about 28%, no sharp cut-off; inactive means mostly below about 43%; further: 0% is about no effect
Pf growth 48h: Primary qHTS for delayed death inhibitors of the malarial parasite plastid, 48 hour incubation. 310,000 compounds, 5.9% hits. Potency, µM (titrated, usually from 28.7 µM), for inactives: at the highest dose activity change, negative = inhibition, most hits filed as inhibitors. P. falciparum luciferase growth in erythrocytes, 48 h; further: potency means the concentration at half of the fitted maximal effect; on the % scale 0 is the no-effect control and ±100 the full control effect
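Erythrocytes infected with P. falciparum carrying an integrated firefly luciferase reporter (2% hematocrit, 0.1% parasitemia final) were exposed to compounds in RPMI 1640 with 0.5% Albumax at 37 C, 5% CO2. Growth inhibition was scored as reduced luminescence.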
Cycloheximide cs: Cycloheximide Counterscreen for Small Molecule Inhibitors of Shiga Toxin; max response, %; AID 2314, 2010; cell reporter, cycloheximide protein synthesis inhibition counterscreen; 300,000 compounds, 12% hits; in the data active means max response mostly above about 13%, no sharp cut-off; inactive means mostly below about 14%; further: read at 38.3 µM for the half of the compounds with a filed dose; 0% is about no effect
NS1 inh: qHTS Assay for Inhibitors of Influenza NS1 Protein Function; Potency, µM (series often up to 46.1 µM), inactives show top-dose activity, positive = more growth; 270,000 compounds, 0.4% hits; calls by dose curve; further: potency means the concentration at half of the fitted maximal effect; actives are rising curves; nearly all actives have a fitted effect of over 50% in size
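Recovery from NS1-induced slow growth read by OD600 in budding yeast switched to galactose assay medium (pH 6.0, -URA) at 1:100 dilution. Compound 23 nl per well; the matching strain lacking NS1 serves as control.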
SARS PLpro yeast: qHTS of Yeast-based Assay for SARS-CoV PLP; 330,000 compounds, 0.19% hits; Potency, µM (top dose mostly 32.9 µM), without a hit: at the highest dose activity, positive = growth rescue, hits mostly activators; S. cerevisiae expressing SARS-CoV PLpro, growth rescue; calls by dose curve; further: potency means the concentration at half of the fitted maximal effect; 0% is about no effect; nearly all actives have a fitted effect of over 55% in size
Starred values were filed as active, the others as inactive; ? = inconclusive; nt = no result shown; [ ] = another dose, or the depositor's remark. Most compounds without a hit are left out; they make up all but 21% or so of the library. Unless noted, the call rests on the fitted dose curve; in most records, active means well fitted inhibition curve with a large enough effect; inconclusive means small, poorly fitted or top-dose-only effect, or another doubt; inactive means no such curve, though single readings can be large or run the other way.

SMILES | Pf growth 96h | Shiga toxin inh | Pf growth 48h | Cycloheximide cs | NS1 inh | SARS PLpro yeast
O=C(COc1ccc([N+](=O)[O-])cc1)Nc1nnc(-c2cccnc2)s1 | -5% | -4 | 6% | -2 | 2% | -1%
O=C(c1ccc([N+](=O)[O-])cc1[N+](=O)[O-])n1cnc2ccccc21 | 0% | 11 | -15% | -2 | nt | 1%
CN(C)S(=O)(=O)c1ccc(Cl)c(NC(=O)CNC2(C)CCS(=O)(=O)C2)c1 (stereo not drawn) | nt | nt | nt | nt | nt | 2%
CCCCCCCNC(=O)C1(CC2CC(c3cccc(Br)c3)=NO2)CCN(C(=O)C2(C)CC2)CC1 (stereo not drawn) | ? | nt | ? | nt | nt | 5%
C/C=C/C(=O)[C@@H](C)[C@@H](/C=C/C[Si](C)(C)C)c1ccccc1 | nt | 12 | nt | 8 | nt | nt
O=C(Cc1ccccc1[N+](=O)[O-])Nc1ccc2c(c1)OCCO2 | ? | 89* | 86% | 55* | -7% | 8%
CCCCC(=O)NC(=S)Nc1cccc(NC(=O)c2ccccc2)c1 | 28% | 39 | 35%[5.75 µM] | 6 | nt | -1%
Cc1ccc(C(=O)NC2CCCC2)s1 | 157% | 53 | 28% | 11* | -2% | -1%
COc1ccc(C)cc1Nc1n[n+](-c2ccccc2)c(-c2cc(OC)c(OC)cc2Br)s1 | 9.3µM* | -7 | ? | -2 | 9% | 3%
CSCCC(NC(=O)C1CCC(C)CC1)C(=O)NCCN1CCC(C)CC1 (stereo not drawn) | ? | 2 | 4% | 2 | nt | -2%
Nc1c(C(=O)c2ccccc2)oc2ccccc12 | -8% | 28 | nt | 22* | -5% | -6%
O=C1[C@H]2[C@@H](c3ccc(Cl)cc3)N3C(=O)N(c4cccc(F)c4)C(=O)[C@@]3(Cc3ccc(Cl)cc3)[C@H]2C(=O)N1C1CCCCC1 | ? | -8 | ? | -3 | 20% | 12%
Cc1ccc(F)cc1NC(=O)CCOc1ccccc1 | 6% | 4 | 0% | 2 | nt | 1%
COc1cccc(NC(=O)CN(C)C(=O)c2ccccc2OCC(=O)Nc2cccc(C(F)(F)F)c2)c1 | -13% | nt | -24% | nt | nt | 1%
COc1ccc(N(C(=O)c2ccc(F)cc2)C2=CC3CCC(C2)N3C)cc1 (stereo not drawn) | nt | -20 | -3% | 0 | -3% | -5%
CCCOc1ccc(C(O)C(CN2CCOCC2)c2ccccc2)cc1 (stereo not drawn) | 8.3µM* | 3 | 8.3µM* | -2 | 4% | 1%
CN1CCN(C(=O)CCN2C(=O)/C(=C/c3ccccc3Cl)SC2=S)CC1 | 0% | 14 | -24% | -1 | 4% | -1%
CC1=NN(C(N)=S)C(=O)C1N=Nc1ccc(C)c(Br)c1 (stereo not drawn) | 1% | 59* | nt | 36* | -51% | -3%
COCc1cc(C)nc(SCC[N+](C)(C)CC(=O)Nc2cccc(C(F)(F)F)c2)c1C#N | ? | 9 | ? | 4 | nt | 2%
O=C(Cc1ccccc1)OCCN1CCOCC1 | ? | -3 | 7% | 1 | 11% | 22%
CCCCNc1c(-c2ccc(OC)c(SC3CCCCC3)c2)nc2cnccn12 | 9.3µM* | nt | 10µM* | nt | nt | 3%
COc1ccc(N(CC(=O)N2CCOCC2)S(C)(=O)=O)cc1OC | 13µM* | -3 | -5% | -4 | 5% | -3%
Cc1cc(OCc2ccc(C(=O)n3cccn3)o2)ccc1Cl | 27% | 65* | 16% | 30* | -27% | -24%
Cc1ccc(-n2nc3ccc(NC(=O)c4ccco4)cc3n2)cc1 | 0% | 51* | nt | 38* | -10% | -20%
CCCCNC(=O)COc1ccccc1[N+](=O)[O-] | 59% | 77* | 61% | 25* | -13% | 3%
SMILES | Pf growth 96h | Shiga toxin inh | Pf growth 48h | Cycloheximide cs | NS1 inh | SARS PLpro yeast
CN(Cc1ccccc1)C(=O)COC(=O)c1ccc(Cl)c(N)c1 | ? | 67* | 46% | 51* | 7% | 10%
COC1CC2CCC(C)[C@](O)(O2)C(=O)C(=O)N2CCCCC2C(=O)OC(C(C)CC2CCC(O)C(OC)C2)CC(=O)C(C)/C=C(/C)C(O)C(OC)C(=O)C(C)CC(C)C=CC=C/C=C\1C (stereo partly drawn) | 1.9µM* | nt | 3.8µM* | nt | nt | nt
CCCCC(=O)Nc1ncc(Br)s1 | 17% | 32 | 24% | 11* | -4% | -2%
COCCN1Cc2cccc(C(=O)Nc3ccc(C)cc3)c2C1=O | ? | -2 | -18% | -2 | nt | -9%
NS(=O)(=O)c1ccc2nc(NC(=O)c3ccc4c(c3)OCCO4)sc2c1 | 0% | -11 | -19% | -2 | -1% | -5%
O=C(CSc1ncn[nH]1)N1CCOCC1 | ? | -2 | 11% | -2 | -3% | 0%
CC(=O)c1ccc(NC(=O)c2cccc(NC(=O)c3ccccc3)c2)cc1 | ? | nt | -20% | 23* | 17% | 0%
CC(C)CC(NC(=O)OC(C)(C)C)c1cn([C@@H](Cc2cc3ccccc3[nH]2)C(=O)N2CCN(C(=O)OC(C)(C)C)CC2)nn1 (stereo partly drawn) | 5.2µM* | -14 | ? | -3 | 2% | 1%
C/C(=N\Nc1nc2ccccc2s1)c1ccc(Br)s1 | ? | 41* | ? | 19* | 14% | -5%
O=C(Nc1cccnc1)c1ccc(C(=O)Nc2cccnc2)cc1 | ? | 19 | 5% | -4 | 0% | 0%
O=C(NCc1cccc(CNC(=O)C(=O)NCc2ccco2)c1)C(=O)NCc1ccco1 | ? | -12 | 24% | 7 | nt | 0%
CCN1CCN(c2ccc(NC(=O)c3ccc4c(c3)OCO4)cc2)CC1 | nt | 56* | 68% | 29* | -6% | 8%
Oc1ccccc1/C=N/NC(=S)NC1CC2C=CC1C2 (stereo not drawn) | 0.93µM* | 57* | ? | 35* | -4% | 0%
CCOc1cc(C2NC(=O)NC(C)=C2C(=O)OCC2CCCCC2)ccc1O (stereo not drawn) | 1% | -5 | ? | 8 | 11% | -3%
Cc1cccnc1NC(=S)NCCc1ccccc1 | -3% | 70* | 4% | 37* | -41% | -2%
CCCSc1nnc(CSc2ncccn2)n1C | 4% | 32 | 9% | -6 | nt | 3%
O=C1/C(=C/c2ccccc2)SC(=S)N1N1C(=O)C2CC2C1=O (stereo not drawn) | 6% | -8 | 22% | 15 | nt | -1%
O=C(c1cccc(C(F)(F)F)c1)N1CCc2c([nH]c3ccccc23)C1C(F)(F)F (stereo not drawn) | 12µM* | 11 | 8.3µM* | -3 | 2% | -4%
Cc1ccc(/C=C2\CCC3=C2OC(N)=C(C#N)C3c2ccc(C)cc2)cc1 (stereo not drawn) | ? | 13 | ? | -1 | 20% | -10%
CCCN1CCC[C@@H]2Cc3n[nH]cc3C[C@H]21 | nt | nt | nt | nt | -11% | nt
COc1ccc(OC)c(NC(=O)c2nnn(CCc3ccccc3)c2N)c1 | -3% | -5 | nt | -8 | 5% | 0%
CN1CCN(/N=C/c2nc(-c3ccc(Cl)cc3)n3ccccc23)CC1 | 95% | 39* | 78% | 32* | ? | 0%
Cc1ccc(C)c(S(=O)(=O)NNC(=O)c2sc(NS(=O)(=O)c3ccccc3)nc2C)c1 | 31% | -8 | 20% | -3 | 15% | -5%
